# Results as given in PubChem BioAssay (Tox21).
# A number with no mark means an inactive call. Results filed as inconclusive are left out. A call without a number means that no potency is given here. Active and inactive are the calls of the source. Unless noted, calls come from the whole dose curve; as a rule, active = well fitted curve in the direction sought with a large enough effect in the repeat runs; inconclusive = weak or mixed curves; inactive = no such curve, though single readings can be large; an effect the other way counts as inactive or inconclusive.
# Tests used:
# [1] = A CellTox Green Cytotoxicity Assay to monitor cytotoxicity in HepG2 cells - 8 hour (AID 1224890); note: nearly all actives have a fitted effect of over 45% in size
# Outline: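 HepG2, 600 cells/well premixed w/ CellTox Green; 5 h settle, 37 C/5% CO2; pintool cpd add (DMSO); 37 C, 40 h; fluorescence read at 0, 8, 16, 24, 32, 40 h.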
# [2] = qHTS assay to identify small molecule antagonists of the estrogen receptor alpha (ER-alpha) signaling pathway using the BG1 cell line in the presence of 0.1 nM 17-beta-estradiol - cell viability counter screen (AID 1259241); note: nearly all actives have a fitted effect of over 40% in size
# Outline: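 The cell line endogenously expresses full-length ER-alpha and carries four EREs driving luciferase. Cells are cultured 5 days hormone-free, treated 22 hr with compounds and 0.1 nM estradiol, then viability is read by fluorescence.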
# [3] = qHTS assay to identify small molecule HDAC inhibitors (AID 1259364);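 note: wild-type HCT-116 cells with endogenous class I/II HDAC activity; top concentration of the series differs between compounds; nearly all actives have a fitted effect of over 45% in size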
# Outline: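 HCT-116 (wild type), 1,500 cells/well, overnight; compound 2 hr 37C 5% CO2; HDAC-Glo I/II reagent 30 min RT; luminescence readout.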
# [4] = qHTS assay to identify small molecule HDAC inhibitors - cell viability counter screen (AID 1259365); note: series mostly up to about 92 µM; nearly all actives have a fitted effect of over 50% in size
# Outline: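 Viability readout: CellTiter-Glo luminescence. Wild-type HCT-116 cells, 2hr compound treatment following overnight attachment at 37 C.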
# [5] = qHTS assay to identify small molecule agonists of the sonic hedgehog signaling (Shh) pathway - cell viability counter screen (AID 1259366); note: nearly all actives have a fitted effect of over 50% in size
# Outline: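 Viability measured fluorometrically (CellTiter-Fluor, 1hr, 37C) in 3T3 Gli1-Luc reporter cells after 23hr compound exposure within a 24hr incubation at 37C/5% CO2.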
# [6] = qHTS assay to identify small molecule antagonists of the sonic hedgehog signaling (Shh) pathway - cell viability counter screen (AID 1259367); note: nearly all actives have a fitted effect of over 55% in size
# Outline: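 Cytotoxicity was assessed in parallel with Shh reporter activity by measuring live-cell protease fluorescence (CellTiter-Fluor) in NIH/3T3 cells stably carrying Gli1-Luc, treated with compound under conditioned medium stimulation for 23 hr plus 1 hr reagent incubation.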
# [7] = qHTS assay to identify small molecule agonists of the sonic hedgehog signaling (Shh) pathway (AID 1259368; calls by dose curve;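 note: NIH/3T3-derived 3T3Gli1-Luc cells carrying a stable Gli1-driven firefly luciferase reporter; series mostly up to about 92 µM; nearly all actives have a fitted effect of over 15% in size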)
# Outline: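 Read-out: firefly luciferase luminescence from a Gli1 response element reporter stably integrated in NIH/3T3-derived 3T3Gli1-Luc cells, measured 30 min at room temperature after reagent addition. Compound exposure lasted 24 hr at 37 C, 5% CO2.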
# [8] = qHTS assay to identify small molecule antagonists of the sonic hedgehog signaling (Shh) pathway (AID 1259369; calls by dose curve; note: nearly all actives have a fitted effect of over 45% in size)
# Outline: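 Luminescence readout: firefly Luc under Gli1 response element in 3T3Gli1-Luc cells (NIH/3T3 clone). Antagonist mode, stimulation by conditioned medium; compound exposure 24hr at 37 C, 5% CO2.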
# [9] = target: Estrogen receptor beta (Homo sapiens) (UniProt Q92731); assay: qHTS assay to identify small molecule agonists of the estrogen receptor beta (ER-beta) signaling pathway (AID 1259377; active = well fitted activation curve with a large enough effect in the signal ratio in the repeat runs, not every such curve was filed as active; the % refers to the signal ratio)
# Sequence of Estrogen receptor beta (Homo sapiens) (Q92731 whole entry, looked up): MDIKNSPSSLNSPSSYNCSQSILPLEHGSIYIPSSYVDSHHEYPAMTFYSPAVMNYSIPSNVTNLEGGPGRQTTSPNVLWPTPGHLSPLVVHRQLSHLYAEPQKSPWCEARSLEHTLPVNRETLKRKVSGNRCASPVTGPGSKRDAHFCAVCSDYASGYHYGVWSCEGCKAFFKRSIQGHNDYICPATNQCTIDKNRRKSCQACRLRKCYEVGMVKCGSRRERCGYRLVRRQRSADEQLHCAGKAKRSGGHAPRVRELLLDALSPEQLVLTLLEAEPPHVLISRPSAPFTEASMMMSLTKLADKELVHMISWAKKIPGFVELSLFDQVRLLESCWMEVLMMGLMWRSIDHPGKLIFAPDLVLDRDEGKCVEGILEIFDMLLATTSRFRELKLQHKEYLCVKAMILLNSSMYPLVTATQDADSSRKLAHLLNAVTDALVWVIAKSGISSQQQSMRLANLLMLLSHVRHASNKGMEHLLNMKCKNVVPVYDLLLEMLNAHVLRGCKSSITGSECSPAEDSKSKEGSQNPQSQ
# Outline: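 A UAS-controlled beta-lactamase reporter in ER-beta-UAS-bla HEK293T cells reports receptor activation. Compounds act for 16 hr at 37C in 2% charcoal-stripped serum, and a FRET substrate is read by fluorescence after 2 hours.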
# [10] = target: Estrogen receptor beta (Homo sapiens) (UniProt Q92731); assay: qHTS assay to identify small molecule antagonists of the estrogen receptor beta (ER-beta) signaling pathway (AID 1259378; active = well fitted inhibition curve with a large enough effect in the signal ratio in the repeat runs, not every such curve was filed as active; the % refers to the signal ratio)
# Outline: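 ER-beta-UAS-bla HEK293T (GripTite) cells in 2% charcoal-stripped FBS medium were preincubated 6 hr at 37C, dosed with compound, then stimulated with 1 nM E2 (final) for 16 hr; beta-lactamase reporter read by B/G FRET fluorescence after 2 hr substrate loading.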
# [11] = qHTS assay to identify small molecule agonists of the androgen receptor (AR) signaling pathway in the presence of an antagonist - cell viability counter screen (AID 1259379); note: nearly all actives have a fitted effect of over 25% in size; note: potency is the fitted concentration of half-maximal effect
# Outline: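 Viability counter screen: CellTiter-Fluor fluorescence, measured in the same wells as the luciferase read-out. MDA-kb2 cells, 3,000/well, with nilutamide at 3.0uM final and compounds at 15 concentrations, 16 hr at 37C, 0% CO2.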
# [12] = qHTS assay to identify small molecule agonists of the estrogen receptor beta (ER-beta) signaling pathway - cell viability counter screen (AID 1259380); note: nearly all actives have a fitted effect of over 30% in size
# Outline: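 Luminescence read-out (CellTiter-Glo, 30 min, room temp) taken in the same wells as the beta-lactamase reporter assay; ER-beta-UAS-bla HEK293T cells exposed to DMSO-dissolved compounds for 16 hr at 37C in 2% charcoal-stripped FBS medium.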
# [13] = qHTS assay to identify small molecule antagonists of the estrogen receptor beta (ER-beta) signaling pathway - cell viability counter screen (AID 1259382); note: series mostly up to about 92 µM; nearly all actives have a fitted effect of over 55% in size
# Outline: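 Luminescent ATP read-out (CellTiter-Glo, 30 min, RT) taken in the same wells as the bla reporter assay. HEK293T ER-beta-UAS-bla cells in 2% charcoal-stripped FBS were exposed to compounds with 1nM E2 for 16 hr at 37C.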
# [14] = qHTS assay to identify small molecule agonists or antagonists of the thyroid stimulating hormone receptor (TSHR) signaling pathway - wild type cell line counter screen (AID 1259384; calls by dose curve)
# Outline: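 Wild-type HEK293 cells were plated 18 h at 37 C/5% CO2, pin-dosed with compound plus Ro20-1724 medium, held 30 min at room temperature, then given cAMP-d2 and anti-cAMP-cryptate; fluorescence was read after 1 h. Fifteen concentrations, triplicate.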
# [15] = qHTS assay to identify small molecule antagonists of the androgen receptor (AR) signaling pathway using the MDA cell line in the presence of 0.5 nM R1881 - cell viability counter screen (AID 1259242); note: nearly all actives have a fitted effect of over 45% in size
# Outline: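 Live-cell protease fluorescence, CellTiter-Fluor, 30 min at 37C. Cells: MDA-kb2, 3,000/well, preincubated 5 hr. Compounds plus 0.5 nM R1881 final, 16 hr, 37C, 0% CO2.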
# [16] = target: Androgen receptor (Homo sapiens) (UniProt P10275); assay: qHTS assay to identify small molecule antagonists of the androgen receptor (AR) signaling pathway using the MDA cell line in the presence of 0.5 nM R1881 (AID 1259243); note: nearly all actives have a fitted effect of over 50% in size
# Sequence of Androgen receptor (Homo sapiens) (P10275 whole entry, looked up): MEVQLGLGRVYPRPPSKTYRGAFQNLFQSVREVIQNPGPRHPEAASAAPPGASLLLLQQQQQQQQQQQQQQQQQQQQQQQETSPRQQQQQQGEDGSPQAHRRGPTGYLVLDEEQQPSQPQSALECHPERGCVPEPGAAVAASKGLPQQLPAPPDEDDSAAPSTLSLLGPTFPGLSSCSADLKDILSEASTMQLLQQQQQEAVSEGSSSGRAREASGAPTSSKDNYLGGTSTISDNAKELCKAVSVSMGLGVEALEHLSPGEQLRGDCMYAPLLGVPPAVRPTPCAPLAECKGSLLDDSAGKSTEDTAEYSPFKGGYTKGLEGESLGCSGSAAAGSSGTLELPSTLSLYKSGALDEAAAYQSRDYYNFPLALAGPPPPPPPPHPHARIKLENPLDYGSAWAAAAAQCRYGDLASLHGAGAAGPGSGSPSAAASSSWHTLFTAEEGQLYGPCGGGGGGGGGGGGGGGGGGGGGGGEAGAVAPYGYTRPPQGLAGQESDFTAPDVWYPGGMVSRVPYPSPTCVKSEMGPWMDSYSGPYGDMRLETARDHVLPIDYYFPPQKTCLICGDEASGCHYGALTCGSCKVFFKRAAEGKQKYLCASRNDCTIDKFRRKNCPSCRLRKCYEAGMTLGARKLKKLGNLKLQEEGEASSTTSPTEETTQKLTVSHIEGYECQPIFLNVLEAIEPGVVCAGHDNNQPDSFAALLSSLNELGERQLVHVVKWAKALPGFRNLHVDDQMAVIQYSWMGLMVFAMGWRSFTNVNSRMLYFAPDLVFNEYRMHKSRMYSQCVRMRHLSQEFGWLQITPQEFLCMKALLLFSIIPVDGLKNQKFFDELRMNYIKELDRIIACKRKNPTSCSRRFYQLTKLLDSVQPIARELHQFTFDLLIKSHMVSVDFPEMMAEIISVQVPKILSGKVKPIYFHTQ
# Outline: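 MDA-kb2, MMTV-luc (AR/GR elements); 3,000 cells/well; cpd + 0.5 nM R1881 final; 16 hr 37C, 0% CO2; ONE-Glo 30 min RT; luminescence.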
# [17] = target: Estrogen receptor (Homo sapiens) (UniProt P03372); assay: qHTS assay to identify small molecule antagonists of the estrogen receptor alpha (ER-alpha) signaling pathway using the BG1 cell line in the presence of 0.1 nM 17-beta-estradiol (AID 1259244); note: nearly all actives have a fitted effect of over 50% in size
# Sequence of Estrogen receptor (Homo sapiens) (P03372 whole entry, looked up): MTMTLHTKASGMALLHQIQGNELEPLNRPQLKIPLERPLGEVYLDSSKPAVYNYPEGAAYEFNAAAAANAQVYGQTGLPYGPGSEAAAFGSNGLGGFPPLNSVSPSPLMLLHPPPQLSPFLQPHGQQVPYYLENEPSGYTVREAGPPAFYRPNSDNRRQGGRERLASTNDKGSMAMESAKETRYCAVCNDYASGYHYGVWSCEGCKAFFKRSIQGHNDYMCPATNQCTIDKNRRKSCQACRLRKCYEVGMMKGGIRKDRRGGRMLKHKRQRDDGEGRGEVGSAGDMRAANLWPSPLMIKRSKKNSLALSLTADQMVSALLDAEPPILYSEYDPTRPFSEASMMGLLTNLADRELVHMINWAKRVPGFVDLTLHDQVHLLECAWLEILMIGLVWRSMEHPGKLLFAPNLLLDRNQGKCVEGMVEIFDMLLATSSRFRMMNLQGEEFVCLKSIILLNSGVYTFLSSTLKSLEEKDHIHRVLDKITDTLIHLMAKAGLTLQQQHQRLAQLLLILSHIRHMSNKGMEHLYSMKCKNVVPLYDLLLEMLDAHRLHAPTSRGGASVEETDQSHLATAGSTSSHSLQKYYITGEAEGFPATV
# Outline: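 Luminescence after ONE-Glo (30 min, room temperature) measured ERE-luciferase activity in VM7Luc4E2 cells treated 22 h with compound and 0.1 nM final 17beta-estradiol as stimulator.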
# [18] = target: Androgen receptor (Homo sapiens) (UniProt P10275); assay: qHTS assay to identify small molecule agonists of the androgen receptor (AR) signaling pathway in the presence of an antagonist (AID 1259381; calls by dose curve; note: nearly all actives have a fitted effect of over 15% in size)
# Outline: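 Luciferase read-out (ONE-Glo, 30min room temperature) in MDA-kb2 MMTV-reporter cells; agonist mode run in presence of AR antagonist nilutamide, 3.0uM final. Compounds tested as 15-point series, 16hr exposure at 37C, 0% CO2.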
# [19] = target: Estrogen receptor (Homo sapiens) (UniProt P03372); assay: qHTS assay to identify small molecule agonists of the estrogen receptor alpha (ER-alpha) signaling pathway in the presence of an antagonist (AID 1259383; calls by dose curve; note: top concentration of the series differs between compounds; nearly all actives have a fitted effect of over 15% in size)
# Outline: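 Luciferase luminescence (ONE-Glo, 30min at room temperature) measured in VM7Luc4E2 cells after 22hr compound exposure at 15 concentrations, with 10.0nM ICI-182,780 final present; cells express endogenous ER-alpha and carry four EREs upstream of luciferase.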
# [20] = qHTS assay to identify small molecule phospholipidosis (PLD) inducers (AID 1259344; active = well fitted curve in the direction sought with a large enough effect; an effect the other way counts as inactive or inconclusive)
# Outline: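 Cells (HepG2, 900 per well) attach for 4 h, receive LipidTOX Red and compound together, incubate 24 h at 37 C, are fixed 30 min with paraformaldehyde/Hoechst, then imaged at one site per well.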
Compound,outcome [1],Potency [2],Potency [3],outcome [4],Potency [5],Potency [6],outcome [7],Potency [8],Potency [9],outcome [10],Potency [11],Potency [12],outcome [13],outcome [14],outcome [15],Potency [16],Potency [17],Potency [18],outcome [19],outcome [20]
CC(CN)CC(C)(C)CCN (configuration not stated),inactive,inactive,inactive,inactive,inactive,inactive,inactive,inactive,inactive,inactive,inactive,inactive,inactive,inactive,–,–,–,–,–,–
CCCOC(=O)C(C)O (configuration not stated),inactive,–,inactive,inactive,inactive,inactive,inactive,inactive,inactive,inactive,inactive,inactive,inactive,inactive,inactive,inactive,inactive,inactive,inactive,–
NCCS,inactive,inactive,inactive,inactive,inactive,inactive,inactive,–,inactive,inactive,inactive,inactive,inactive,–,inactive,–,–,–,–,inactive
O=P(O)(O)OP(=O)(O)O,inactive,inactive,inactive,inactive,inactive,inactive,inactive,–,inactive,inactive,inactive,inactive,inactive,inactive,inactive,–,–,–,–,inactive
CCC(C)(CCC(C)C)C(=O)O (configuration not stated),inactive,inactive,inactive,inactive,inactive,inactive,inactive,inactive,–,–,inactive,inactive,inactive,–,inactive,–,–,–,–,–
C=C(C)C(=O)OCCNC(C)(C)C,inactive,inactive,inactive,inactive,inactive,inactive,inactive,–,–,–,inactive,inactive,inactive,inactive,inactive,–,–,–,–,–
CC(C)CCCCOC(=O)c1ccccc1C(=O)OCCCCC(C)C,inactive,inactive,inactive,inactive,inactive,inactive,inactive,–,inactive,inactive,inactive,inactive,inactive,–,inactive,–,–,–,–,–
CCCOC(OCCC)OCCC,inactive,inactive,inactive,inactive,inactive,inactive,inactive,inactive,inactive,inactive,inactive,inactive,inactive,–,inactive,–,–,–,–,–
Cc1ccccc1OCC(O)CO (configuration not stated),inactive,inactive,inactive,inactive,inactive,inactive,inactive,–,inactive,inactive,inactive,inactive,inactive,inactive,inactive,–,–,–,–,inactive
COCCOCCOCCOCCOCCO,inactive,inactive,inactive,inactive,inactive,inactive,inactive,–,inactive,inactive,inactive,inactive,inactive,inactive,inactive,–,–,–,–,–
CCCCCCCCCCCCCC,inactive,inactive,inactive,inactive,inactive,inactive,inactive,inactive,inactive,inactive,inactive,inactive,inactive,inactive,inactive,–,–,–,–,–
N[C@@H](CCC(=O)Nc1ccc([N+](=O)[O-])cc1)C(=O)O,inactive,inactive,inactive,inactive,inactive,inactive,inactive,inactive,inactive,inactive,48.6 µM (active),inactive,inactive,inactive,–,inactive,inactive,inactive,–,–
CCO[Si](CCCS)(OCC)OCC,inactive,inactive,inactive,inactive,inactive,inactive,inactive,–,inactive,inactive,inactive,inactive,inactive,inactive,inactive,–,–,–,–,–
O=Cc1ccc(Cl)c(Cl)c1,inactive,inactive,inactive,inactive,inactive,inactive,inactive,–,inactive,inactive,inactive,inactive,inactive,inactive,inactive,–,–,–,–,–
CCCCCCCCCCl,inactive,inactive,inactive,inactive,inactive,inactive,inactive,–,inactive,inactive,inactive,inactive,inactive,inactive,inactive,–,–,–,–,–
OCCCCC(O)CO (configuration not stated),inactive,inactive,inactive,inactive,inactive,inactive,inactive,–,inactive,inactive,inactive,inactive,inactive,inactive,inactive,–,–,–,–,–
CCN(C)C(=O)Oc1cccc([C@H](C)N(C)C)c1,inactive,–,inactive,inactive,inactive,inactive,inactive,inactive,inactive,inactive,inactive,inactive,inactive,inactive,inactive,inactive,inactive,–,inactive,inactive
